# In PubChem BioAssay (NCI):
# This is part of a sample that, as a whole, favours compounds with a hit. Of some 79,000 tested, about 15% had one in any assay. Unmarked numbers belong to inactive results. Rule as the data show it: active = growth inhibition above about 70%; inactive = the rest.
# Experiment: NCI Yeast Anticancer Drug Screen. Data for the bub3 strain (AID 167)
# Conditions: S. cerevisiae bub3 mutant strain, at 50.0 µM, hits give high values
# Procedure, shortened: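 In this screen, a yeast mutant lacking normal mitotic checkpoint function is challenged with compound. Relative growth versus vehicle gives the inhibition value.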
row,Structure (SMILES),growth inhibition
1,COc1cc2c(oc(=O)c3c4occc4cc(OC)c23)c2cccc(OCc3ccccc3)c12,-20.9%
2,Cc1csc2nc(-c3ccccc3)[nH]c(=S)c12,-4.8%
3,O=C(OCCSC(=S)N1CCCCC1)c1ccccc1,16.6%
4,CCOC(=O)c1cnc2ccccc2c1OCC,2.55%
5,Brc1cc2c(cc1C1SCCS1)OCO2,28.3%
6,CCCCCCCCCCCCCOCC(=O)OC,12.9%
7,Cc1ccc(S(=O)(=O)NNC(=O)c2cccnc2)cc1,-5.75%
8,Nc1ccc(C(=O)Nc2ccc(C(=O)Nc3ccc4c(O)cc(S(=O)(=O)O)cc4c3)cc2)cc1,-4.7%
9,O=C(O)CCC1CCCO1 (stereo not drawn),15.3%
10,CCCC=Nc1ccccc1,10.8%
11,COc1ccc([N+](=O)[O-])c2ncncc12,-10.9%
12,CC(C)(C)OC(=O)C(C1NC2C(=O)OCC2(CO)S1)N1C(=O)c2ccccc2C1=O (stereo not drawn),-1.75%
13,CN(C)c1nc(N)nc(CS)n1,-4.15%
14,CN(CC1NCCCC1O)C12CC3CC(CC(C3)C1)C2 (stereo not drawn),7%
15,O=[N+]([O-])c1ccc2[nH]ncc2c1,8.45%
16,Clc1ccc(-c2nnc(-c3ccccc3)o2)cc1Cl,-18.9%
17,O=C(NNC(=S)Nc1ccc(S(=O)(=O)N2CCCCC2)cc1)c1ccncc1,33%
18,CC(C)C(O)(C(=O)O)C(C)C,-17.9%
19,CC1(C)/C(=C/N=O)N(O)C(C)(C)N1O,-35.9%
20,COc1ccc(N=Cc2ccc(C=Nc3ccc(OC)cc3)cc2)cc1,20.1%
21,CC(=O)Nc1ccc2c(c1)Cc1cc(Cl)c(Cl)cc1-2,-3.7%
22,CCOC(=O)C(NC(=S)Cc1ccccc1)C(=O)OCC,9.75%
23,CC1C(=O)CCC2CCCCC21 (stereo not drawn),12.2%

# Experiment: NCI Yeast Anticancer Drug Screen. Data for the mlh1 rad18 strain (AID 175)
# Conditions: S. cerevisiae mlh1 rad18 strain growth inhibition; at 50.0 µM; hits give high values
# Procedure, shortened: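 Steps: expose repair-defective yeast to compound; measure growth; express inhibition against vehicle-treated controls.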
row,Structure (SMILES),growth inhibition
1,CC(=O)[O][Ga]([Br])[O]C(C)=O,0.5%
2,CCOC(=O)C(NC(=O)c1ccccc1)(N1CCN(c2cc3c(cc2F)c(=O)c(C(=O)O)cn3CC)CC1)C(F)(F)F (stereo not drawn),-20.8%
3,O=c1cc[nH]c2ccc(Cl)cc12,-1.45%
4,CN(C)C(=S)OCC(C)(C)C,-23.6%
5,CC(=O)NC(Cc1ccccc1)C(=O)Nc1ccccc1C (stereo not drawn),7.35%
6,CCCCCn1[nH]nc(C(=O)OC)c1=O (tested in a mixture with another compound),34.4%
7,O=c1ccc(=O)c2c(=O)c3cc4[nH]c5ccccc5[nH]c4cc3c(=O)c12,5.2%
8,CCOC(=O)CSc1nc(-c2ccc(Cl)cc2)c(C#N)c(=O)[nH]1,-79%
9,COc1cc2c(cc1OC)C1CCc3ccccc3CN1CC2 (stereo not drawn),3.15%
10,CC(=O)Nc1ccc(C(=O)N2N=C(C)/C(=C/c3cccc([N+](=O)[O-])c3)C2=O)cc1,-32.2%
11,COc1cccc(NC(=O)CC(=O)Nc2cccc(OC)c2)c1,-18.7%
12,O=C(O)C1C2CCC3C(C(=O)O)C3C21 (stereo not drawn),-0.8%
13,C=C1CCN(c2ccc([N+](=O)[O-])cc2)C1=O,10.3%
14,CCOC(=O)C(=O)C(=O)NN(C)C1=NCCN1,2%
15,Cc1cc(CC#N)c(CC#N)cc1C,3.95%
16,S=c1sc2cscc2s1,-1.8%
17,Nc1cc(F)ccc1CC(=O)O,4.6%
18,COc1cc2c(oc(=O)c3c4occc4cc(OC)c23)c2cccc(OCc3ccccc3)c12,3.85%
19,Cc1csc2nc(-c3ccccc3)[nH]c(=S)c12,6.75%
20,O=C(OCCSC(=S)N1CCCCC1)c1ccccc1,-0.4%

row,Structure (SMILES),growth inhibition
1,CCOC(=O)c1cnc2ccccc2c1OCC,0.55%
2,Brc1cc2c(cc1C1SCCS1)OCO2,34.6%
3,CCCCCCCCCCCCCOCC(=O)OC,1.6%
4,Cc1ccc(S(=O)(=O)NNC(=O)c2cccnc2)cc1,4.8%
5,Nc1ccc(C(=O)Nc2ccc(C(=O)Nc3ccc4c(O)cc(S(=O)(=O)O)cc4c3)cc2)cc1,12.8%
6,O=C(O)CCC1CCCO1 (stereo not drawn),-0.6%
7,CCCC=Nc1ccccc1,13.1%
8,COc1ccc([N+](=O)[O-])c2ncncc12,20.6%
9,CC(C)(C)OC(=O)C(C1NC2C(=O)OCC2(CO)S1)N1C(=O)c2ccccc2C1=O (stereo not drawn),12.5%
10,CN(C)c1nc(N)nc(CS)n1,-39.5%
11,CN(CC1NCCCC1O)C12CC3CC(CC(C3)C1)C2 (stereo not drawn),-4.35%
12,O=[N+]([O-])c1ccc2[nH]ncc2c1,13.7%
13,Clc1ccc(-c2nnc(-c3ccccc3)o2)cc1Cl,-6.5%
14,O=C(NNC(=S)Nc1ccc(S(=O)(=O)N2CCCCC2)cc1)c1ccncc1,46%
15,CC(C)C(O)(C(=O)O)C(C)C,-1.15%
16,CC1(C)/C(=C/N=O)N(O)C(C)(C)N1O,-15.2%
17,COc1ccc(N=Cc2ccc(C=Nc3ccc(OC)cc3)cc2)cc1,19.9%
18,CC(=O)Nc1ccc2c(c1)Cc1cc(Cl)c(Cl)cc1-2,37.6%
19,CCOC(=O)C(NC(=S)Cc1ccccc1)C(=O)OCC,-0.35%
20,CC1C(=O)CCC2CCCCC21 (stereo not drawn),17.2%
